Assay results: ChEMBL document CHEMBL1201862, “PubChem BioAssay data set” (2004)
The campaign covered roughly 400,000 compounds. About 2,100 (0.53%) were called active. Roughly 14% stayed inconclusive and do not appear here. No rule for the calls is given here. The entries come from a sample that favours actives as a whole.

target: Ataxin-2 (Homo sapiens) (UniProt Q99700); experiment: qHTS for Inhibitors of ATXN expression.; assay type: functional
Sequence (Q99700 whole entry): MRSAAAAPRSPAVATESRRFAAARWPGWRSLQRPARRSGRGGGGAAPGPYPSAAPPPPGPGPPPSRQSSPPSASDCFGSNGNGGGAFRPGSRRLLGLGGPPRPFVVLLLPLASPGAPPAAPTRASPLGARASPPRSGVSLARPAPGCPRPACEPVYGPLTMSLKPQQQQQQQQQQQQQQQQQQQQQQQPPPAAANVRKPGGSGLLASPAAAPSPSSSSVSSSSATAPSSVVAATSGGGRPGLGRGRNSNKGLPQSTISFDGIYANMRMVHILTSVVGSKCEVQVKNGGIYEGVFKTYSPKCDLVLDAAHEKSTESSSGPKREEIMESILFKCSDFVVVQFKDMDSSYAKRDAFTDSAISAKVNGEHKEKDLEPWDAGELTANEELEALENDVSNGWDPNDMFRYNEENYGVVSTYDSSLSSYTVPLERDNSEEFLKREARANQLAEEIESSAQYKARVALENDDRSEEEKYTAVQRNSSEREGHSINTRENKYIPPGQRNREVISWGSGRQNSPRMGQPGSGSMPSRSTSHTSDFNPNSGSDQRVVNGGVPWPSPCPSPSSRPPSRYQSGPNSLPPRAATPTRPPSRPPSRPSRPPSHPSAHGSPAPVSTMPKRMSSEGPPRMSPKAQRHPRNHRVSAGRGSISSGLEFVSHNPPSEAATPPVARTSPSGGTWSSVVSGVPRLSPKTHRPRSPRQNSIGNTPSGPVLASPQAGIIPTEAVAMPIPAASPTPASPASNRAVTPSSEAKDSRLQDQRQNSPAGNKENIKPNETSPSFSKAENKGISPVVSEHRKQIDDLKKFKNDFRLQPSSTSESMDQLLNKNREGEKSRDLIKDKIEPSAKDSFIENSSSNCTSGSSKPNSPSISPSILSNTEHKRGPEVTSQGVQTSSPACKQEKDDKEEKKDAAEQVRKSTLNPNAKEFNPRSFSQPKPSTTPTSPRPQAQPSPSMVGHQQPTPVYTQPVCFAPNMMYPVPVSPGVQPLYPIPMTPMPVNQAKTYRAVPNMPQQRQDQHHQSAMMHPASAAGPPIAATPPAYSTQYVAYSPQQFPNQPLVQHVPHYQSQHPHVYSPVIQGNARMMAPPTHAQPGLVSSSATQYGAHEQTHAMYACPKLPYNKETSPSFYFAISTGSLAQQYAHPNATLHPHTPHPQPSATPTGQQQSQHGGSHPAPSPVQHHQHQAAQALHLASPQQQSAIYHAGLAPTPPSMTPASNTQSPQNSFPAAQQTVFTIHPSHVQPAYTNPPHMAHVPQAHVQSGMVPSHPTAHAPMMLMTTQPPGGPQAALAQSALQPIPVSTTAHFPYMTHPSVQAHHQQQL

Compound	Potency
CCCCC[C@@H](C)N1C[C@H](COCc2ccccc2)Oc2cc(N3CCC[C@@H]3CO)ccc2S1(=O)=O	39.8 µM (active)
CCN(CC)c1ccc(N)cc1	31.6 µM (active)
C[C@H](CO)N1C[C@H](C)[C@@H](CN(C)S(=O)(=O)c2ccc(-c3ccccc3)cc2)OCc2cn(nn2)CCCC1=O	inactive
O=C1c2cccc3c([N+](=O)[O-])ccc(c23)C(=O)N1c1ccc(Cl)cn1	inactive
O=c1c2cc([N+](=O)[O-])cc([N+](=O)[O-])c2[nH]n1-c1ccccc1	22.4 µM (active)
COc1cc2sc3cc(NCCCN4CCOCC4)ccc3c(=O)c2cc1OC	inactive
Cc1ccc(NC(=O)c2ccc(Nc3c([N+](=O)[O-])cc([N+](=O)[O-])cc3[N+](=O)[O-])cc2)cc1	15.8 µM (active)
N#CC1=C(N)OC2=C(CC/C2=C\c2ccccc2)C1c1ccccc1 (stereo not given)	inactive
COc1cc(/C=N\NS(=O)(=O)c2ccccc2)cc(OC)c1OC	inactive
CCC(C(=O)NCc1cccc(C)c1)n1nc(C)c2c(C)n(-c3ccccc3)nc2c1=O (stereo not given)	inactive
COc1ccc(/C=N/Nc2ncnc3sc4c(c23)CCCC4)cc1OC	inactive
CCOC(=O)C1=C(C)N=c2s/c(=C/c3ccc(OCC(=O)O)c(OC)c3)c(=O)n2C1c1ccc(Cl)cc1 (stereo not given)	inactive
CCCCn1nnnc1C(c1cc2ccccc2o1)N(CCN(C)C)Cc1ccccc1 (stereo not given)	28.2 µM (active)
COc1ccc(CCNC2=CC(=O)N(c3ccc(F)cc3)C2=O)cc1	inactive
CCCc1sc(N/N=C/c2ccccn2)nc1-c1ccc(Br)cc1	17.8 µM (active)
CN1/C(=C/C(=O)c2nc(S(C)(=O)=O)ncc2Cl)C(C)(C)c2ccccc21	31.6 µM (active)
COc1cccc2[nH]c(C(=O)NCCCN3CCCC3=O)cc12	inactive
O=C(NNC(=O)c1cc2cc(Br)ccc2oc1=O)c1ccc(O)cc1O	inactive
CCC(=O)Oc1ccc2c(c1)OC1(OC(C)=O)OC(C)CC1=C2C (stereo not given)	inactive
O=C(O)c1c2c(nc3ccccc13)/C(=C/c1ccc(O)cc1)CC2	inactive
C=CCNCCCCOc1cccc(Br)c1	inactive
CCOc1ccc(-n2c(C)cc(C(=O)CCl)c2C)cc1	29.9 µM (active)
CCOc1ccc2nc(NCCCNC(=O)c3cc(OC)c(OC)c(OC)c3)c(C#N)cc2c1	inactive
O=C(O)C1Sc2nc(O)sc2C2c3ccc(O)cc3OC(=O)C12 (stereo not given)	inactive
COc1cc(Nc2ccccn2)cc(C(=O)Nc2cccc(C(F)(F)F)c2)c1	28.2 µM (active)
CCc1nc2ccc(C(=O)N3CCN(c4cc(C)ccc4C)CC3)cc2nc1CC	inactive
Cc1ccn2c(NCc3ccccc3)c(-c3cccs3)nc2c1	inactive
CCc1cc(=O)oc2c(C)c(O[C@@H]3O[C@H](CO)[C@@H](O)[C@H](O)[C@H]3O)ccc12	inactive
Cc1c(C#N)c(NC(=O)CCl)n(Cc2cccs2)c1C	11.2 µM (active)
COc1cc(CNC(C)(C)CO)cc(Br)c1OCc1ccccc1	inactive
